# Bioassay records from PubChem BioAssay.
# Cycloheximide cs: counter-screen hit for Shiga toxin inhibitors, cycloheximide | AID 2314 | cell reporter, cycloheximide protein synthesis inhibition counterscreen | actives 12% (n = 300,000) | max response, %; in the data active means max response mostly above about 13%, no sharp cut-off; inactive means mostly below about 14%; further: read at 38.3 µM for the half of the compounds with a filed dose
# Giardia FBPA inh: Giardia lamblia aldolase inhibition; Potency, µM (titrated, usually from 59.6 µM), usual class: inhibitors; purified Giardia FBPA; actives 0.71% (n = 290,000); A8B2U2; AID 2451; further: nearly all actives have a fitted effect of over 55% in size
#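 Giardia FBPA (40 nM reagent) was preincubated 10 min at RT with compound (up to 57.5 uM final), then substrate plus GAPDH/TPI/NAD/arsenate coupling system with diaphorase/resazurin was added; resorufin fluorescence (525/598 nm) was read after 20 min.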
# Sm TGR block: inhibitors of Schistosoma mansoni thioredoxin glutathione reductase; Q962Y6; purified TGR, DTNB reduction, TNB absorbance 405 nm; Potency, µM (titrated, usually from 114 µM), actives largely listed as inhibitors; actives 3% (n = 360,000); further: nearly all actives have a fitted effect of over 60% in size
#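 First, TGR (20 nM dispensed) and NADPH were mixed with compound. Second, a 15 min room-temperature incubation followed. Third, further NADPH and then DTNB were added to start the reaction. Finally, TNB absorbance was monitored kinetically.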
# Shiga inhibitor: blocks Shiga toxin action in Vero cells. Vero cells, Shiga toxin protein synthesis inhibition reporter. inhibition, % at 38.7 µM. actives 9.2% (n = 290,000). AID 2315; in the data active means inhibition mostly above about 28%, no sharp cut-off; inactive means mostly below about 43%
# TbPYK inhibitor: inhibitors of Trypanosoma brucei pyruvate kinase | TbPYK enzyme, Kinase-Glo Plus ATP luminescence, 45 min | Potency, µM (series often up to 76.8 µM), usual class: inhibitors | actives 0.12% (n = 410,000); further: nearly all actives have a fitted effect of over 50% in size
#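 Quantitative HTS: titrated library compounds versus trypanosomal pyruvate kinase in TEA buffer (pH 7.2) containing KCl, MgCl2, BSA and Tween-20. Reactions were initiated with ADP, 130 uM final. Kinase-Glo Plus luminescence was read after 45 min at RT.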
# LmPK inh: blocks Leishmania mexicana pyruvate kinase activity | purified LmPK, Kinase-Glo ATP luminescence, 1 h | Potency, µM (doses to about 57.5 µM), hits mostly inhibitors | actives 0.37% (n = 290,000)
# Target sequence (Q27686 whole entry, looked up): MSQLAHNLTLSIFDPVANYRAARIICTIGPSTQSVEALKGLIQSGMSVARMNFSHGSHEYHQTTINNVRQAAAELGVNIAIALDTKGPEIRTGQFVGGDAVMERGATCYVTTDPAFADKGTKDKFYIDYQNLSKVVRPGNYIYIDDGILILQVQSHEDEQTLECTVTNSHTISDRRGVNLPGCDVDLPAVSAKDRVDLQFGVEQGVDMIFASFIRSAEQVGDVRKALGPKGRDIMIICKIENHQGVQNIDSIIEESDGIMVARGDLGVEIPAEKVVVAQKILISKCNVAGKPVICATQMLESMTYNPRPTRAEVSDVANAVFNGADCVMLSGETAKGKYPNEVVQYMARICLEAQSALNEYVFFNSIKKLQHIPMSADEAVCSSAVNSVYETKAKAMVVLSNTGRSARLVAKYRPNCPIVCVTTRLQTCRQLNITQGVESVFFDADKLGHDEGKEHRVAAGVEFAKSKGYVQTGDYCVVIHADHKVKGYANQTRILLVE
#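 qHTS format; LmPK 0.1 nM; substrates PEP 0.5 mM and ADP 0.1 mM. One-hour room-temperature incubation, then coupled luciferase luminescence; 0.5 nM enzyme wells mark activation.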
# Numbers stand for hits; n = inactive; u = inconclusive; x = no result shown. This excerpt belongs to a sample that is enriched for hits. Unless noted, the call rests on the fitted dose curve; in most records, active means well fitted curve in the direction sought with a large enough effect; inconclusive means small, poorly fitted or top-dose-only effect, or another doubt; inactive means no such curve, though single readings can be large; an effect the other way counts as inactive or inconclusive.
SMILES,Cycloheximide cs,Giardia FBPA inh,Sm TGR block,Shiga inhibitor,TbPYK inhibitor,LmPK inh
COc1ccc(CSc2ncnc3sccc23)cc1F,n,n,n,55.1,n,n
CCn1cnc2cc([N+](=O)[O-])ccc21,n,n,n,n,n,n
CC(=O)Nc1cccc(Oc2nc(NC(C)C)nc3cc(-c4ccccc4)sc23)c1,x,x,x,x,n,x
Cc1cnc(CNc2ncncc2-c2ccc3c(c2)OCO3)cn1,x,n,x,x,x,x
CC(C)c1ccc(-n2nc3ccc(N)cc3n2)cc1,68.3,n,n,77.1,n,n
COc1ccc2[nH]c(C(=O)c3ccccc3)cc2c1,x,n,x,x,x,x
O=C(Nc1ccc2c(c1)CCCN2C(=O)c1cccs1)c1ccccc1Cl,x,x,n,x,n,x
CC(C)c1ccccc1-n1c(-c2cccnc2)n[nH]c1=S,n,n,n,n,u,n
C[C@H](NC(=O)[C@@H](N)Cc1ccc(O)cc1)C(=O)NCC(=O)N[C@H]1CSSC[C@@H](C(=O)O)NC(=O)[C@H](CO)NC(=O)[C@H]([C@@H](C)O)NC(=O)[C@H](Cc2ccccc2)NC(=O)[C@H]([C@@H](C)O)NC(=O)[C@H](CCCCN)NC(=O)[C@@H](Cc2c[nH]c3ccccc23)NC(=O)[C@H](Cc2ccccc2)NC(=O)[C@H](Cc2ccccc2)NC(=O)[C@H](CC(N)=O)NC(=O)[C@H](CCCCN)NC1=O,n,n,x,n,x,x
Cc1cc(C(=O)OCC(=O)Nc2c(F)cccc2F)c(C)n1-c1ccccc1,55,n,n,110,n,n
CCN(CC)C(=O)CSc1nc2cc3c(cc2c(=O)n1CCCCCC(=O)NCCc1ccc(OC)c(OC)c1)OCO3,x,x,n,x,n,x
Cc1cccc(OCCOC(=O)Nc2ccccc2)c1,16,n,n,n,n,n
CN(C(=O)Cn1c(=O)n(Cc2ccc(C(=O)NCc3ccc4c(c3)OCO4)cc2)c(=O)c2ccccc21)c1ccccc1,x,x,n,x,n,x
Cc1cccc(C)c1OCc1nc2c3cnn(-c4cccc(F)c4)c3ncn2n1,x,x,n,x,n,x
Cc1ccc(C(=O)OCC(=O)Nc2ccccc2C(F)(F)F)cc1S(=O)(=O)N1CCCCC1,x,x,n,x,n,x
CCOC(=O)c1cc2cc(OC)ccc2[nH]1,49,n,n,110,n,n
O=C1NCCCC2c3c(cc(Br)c(O)c3Br)OC12N1CCCCC1 (stereo not drawn),n,n,22.4µM,n,n,n
CN(Cc1cnccn1)C(=O)CC1C(=O)NCCN1CC(c1ccccc1)c1ccccc1 (stereo not drawn),n,n,45µM,n,n,n
CC1COC(=C2C(=O)OCC2C)C1 (stereo not drawn),x,x,x,x,n,x
COc1ccc(NS(=O)(=O)c2ccc(C)c(C(=O)N3CC(C)OC(C)C3)c2)cc1 (stereo not drawn),x,x,n,x,n,x
O=C(Cn1cc(SCc2ccc(Cl)cc2)c2ccccc21)N1CCCC1,x,x,n,x,n,x
Cc1ccn2c(CN3CCOCC3)c(-c3ccccc3)nc2c1,28,n,n,48,n,n
COc1ccccc1-n1c(-c2cn(C)nc2C)n[nH]c1=S,n,u,n,n,u,22.4µM
CC1CCCCN1CC(=O)c1ccc2cc[nH]c2c1 (stereo not drawn),n,n,8.9µM,n,n,n
Cc1ccc(C(=O)NCC(c2ccc(F)cc2)N2CCOCC2)cc1S(=O)(=O)N1CCOCC1 (stereo not drawn),x,x,x,x,n,x
SMILES,Cycloheximide cs,Giardia FBPA inh,Sm TGR block,Shiga inhibitor,TbPYK inhibitor,LmPK inh
Cc1cccc(NC(=O)CSc2nc3ccccc3o2)c1,38,n,n,119,n,n
CCOC(=O)c1c(-n2cnnn2)sc2c1CCCC2,n,n,n,n,n,n
O=C(Cc1ccc(Br)cc1)Nc1ccc(Cl)cc1,25,n,n,n,n,n
COC(=O)CCCNC(=O)c1ccc(OC2CCN(CCc3ccccc3)CC2)cc1,n,n,n,n,n,n
O=C(O)c1ccc(NC(=O)c2cn(-c3ccccc3)nc2-c2ccc(F)cc2)cc1,39,n,n,94,n,n
c1cc(-c2noc(CC3CCCCC3)n2)ccn1,n,n,n,122.3,n,n
O=C(CCCc1ccccc1)NCCc1ccccc1,44.8,n,n,84.4,n,n
COc1ccc2nc3cc(Cl)ccc3c(Nc3ccc(O)c(CN4CCN(C)CC4)c3)c2c1,x,x,x,x,n,x
Oc1ccc(Br)cc1-c1cc(-c2ccccc2F)[nH]n1,64,n,n,77,n,n
CCCc1cc(C(=O)N2CCC(n3nccc3NC(=O)c3ccc(OC)cc3)CC2)no1,21,x,n,22,n,n
Cn1nccc1C(=O)NC1CCCc2c1cnn2-c1cc(F)cc(F)c1 (stereo not drawn),32,x,n,54,n,n
COc1cc(/C=C(\C#N)c2nc3c(s2)CCCC3)ccc1O,50,n,u,68,x,n
COC(=O)c1ccc(-c2nc3ccccc3o2)cc1,13,n,n,n,x,n
Nc1c2c(nc3ccccc13)CCCC2=O,16.5,n,n,n,n,n
C=C1C(=O)[C@]23C[C@H]1CCC2[C@]1(C)CCC[C@@](C)(C(=O)O)C1C[C@@H]3O (stereo partly drawn),x,x,x,x,n,x
COCCn1c(C)cc(O)c(C(c2ccccc2)N2CCC(C)CC2)c1=O (stereo not drawn),x,x,22.4µM,x,n,x
CCOC(=O)Cc1csc(NC(=O)c2cccnc2)n1,n,n,n,n,n,n
COCCOc1ccc(C(F)(F)F)cc1NC(=O)COC(=O)c1cc([N+](=O)[O-])ccc1N1CCOCC1,n,n,n,n,n,n
Nc1nc(SCC(=O)Nc2ccccc2)nc2nc3c(cc12)CCCC3,17.4,n,n,62.6,n,n
Cc1nc(N2CCCC2)c2c(C(=O)Nc3ccc(Br)cc3F)c(C)oc2n1,x,x,n,x,n,x
Oc1ccc(C(c2nnnn2C2CCCCC2)N2CCOCC2)cc1 (stereo not drawn),n,n,2.8µM,n,n,n
CCN=c1scc(C)n1/N=C/c1cc(Br)c(O)c(OC)c1,14,u,u,n,n,n
CN1CCN(C(=S)Nc2ccc([N+](=O)[O-])cc2)CC1,n,n,n,n,n,n
O=C(Nc1ccc(OCc2ccccc2)cc1)Nc1cccnc1,n,n,n,n,n,n
CC(O)CNCCCOc1cccc(Oc2ccccc2)c1 (stereo not drawn),n,u,n,n,n,n
CC(=O)Nc1ccc(-c2ccnc3c2CC(C(=O)NCc2cccc(Cl)c2)O3)cc1 (stereo not drawn),x,x,x,x,n,x
CCCC(=O)Nc1ccc2oc(-c3cncc(Br)c3)nc2c1,48,n,n,58,n,n
CC1CN(Cc2ccc(C#N)cc2Cl)CC(C)O1 (stereo not drawn),n,n,n,n,n,n
O=C(Nc1ccccc1)c1ccc2snnc2c1,25,n,x,67,n,n
O=C(NCc1ccccc1)c1ccco1,n,n,n,n,n,n
